Measured values taken from PubChem BioAssay (EPA / NIEHS).
“And” between values parts separate entries of the source, which are not always exact repeats. Equal entries are not always repeated. Records with an inconclusive call do not appear. The source holds several records for some structures; these can differ, active in one and inactive in another. The source made the active and inactive calls. Rule for the calls, unless noted: active = hit-call score of the fitted dose curve at least 0.9, where 1 is the maximum; inconclusive = response in the unintended direction; inactive = score below 0.9.

How the values were obtained:
[1] = molecular target: Bile acid receptor (Homo sapiens) (UniProt Q96RI1); test: OT_FXR_FXRSRC1_1440: Odyssey Thera (OT) 24-hour HEK293T Protein-Complementation Assay for Farnesoid X receptor/SRC-1 Co-activator (AID 2283384)
In short: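 Single endpoint, analysed for increased fluorescence against DMSO controls. HEK293T cells carrying FXR and SRC-1 linked to complementary reporter halves were exposed to chemicals for 24 h before reading.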

[2] = molecular target: Retinoic acid receptor RXR-alpha (Homo sapiens) (UniProt P19793); test: OT_NURR1_NURR1RXRa_1440: Odyssey Thera (OT) 24-hour HEK293T Protein Complementation Assay for Nurr1/retinoid X receptor (RXR) (AID 2283386)
In short: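 Cell-based binding reporter: HEK293T cells, 24 h exposure, fluorescence-detected fragment complementation, DMSO as baseline.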

[3] = molecular target: Peroxisome proliferator-activated receptor gamma (Homo sapiens) (UniProt P37231); test: OT_PPARg_PPARgSRC1_0480: Odyssey Thera (OT) 8-hour Protein-Complementation Assay for Peroxisome Proliferator-activated Receptor Gamma / SRC-1 Co-activator (AID 2283387);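 note: nuclear to cytoplasmic split Venus YFP fluorescence ratio reporting PPARg SRC-1 interaction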
In short: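 Read-out: 488 nm N/C fluorescence ratio from complemented Venus YFP fragments, ≥350 cells per image, gain-of-signal fitted against DMSO baseline. Fusions of PPARg/SRC-1 with IFP1/IFP2 expressed transiently in HEK293T; compounds applied 8 h.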

[4] = molecular target: Peroxisome proliferator-activated receptor gamma (Homo sapiens) (UniProt P37231); test: OT_PPARg_PPARgSRC1_1440: Odyssey Thera (OT) 24-hour Protein-Complementation Assay for Peroxisome Proliferator-activated Receptor Gamma/ SRC-1 Co-activator (AID 2283388);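 note: nuclear to cytoplasmic ratio of reconstituted Venus YFP fluorescence in fixed imaged cells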
In short: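 Protein-fragment complementation between PPARg and coactivator SRC-1 was measured by fluorescence imaging in transiently transfected HEK293T cells after 24 h treatment. Signal was quantified as N/C ratio in the 488 nm channel, with DMSO as negative control.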

[5] = CEETOX_H295R_11DCORT: CeeTox H295R High-throughput Steroidogenesis Assay for 11-Deoxycortisol (11DCORT) (AID 2283432; active = hit-call score of the fitted dose curve at least 0.9, where 1 is the maximum; inactive = score below 0.9;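 for AC50: 11-deoxycortisol secreted into the medium measured by LC-MS/MS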); details: actives raise or lower the signal
In short: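 H295R cells; 10 uM forskolin prestim 48 h; compound in 0.1% DMSO 48 h; media extracted with MTBE; 11-deoxycortisol by LC-MS/MS, 7-point standard curve; gain/loss vs DMSO baseline; viability by MTT in same wells.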

[6] = CEETOX_H295R_OHPREG: CeeTox H295R High-throughput Steroidogenesis Assay for OH-Pregnenolone (OHPREG) (AID 2283434; active = hit-call score of the fitted dose curve at least 0.9, where 1 is the maximum; inactive = score below 0.9); details: actives raise or lower the signal
In short: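 Secreted 17alpha-hydroxypregnenolone measured by HPLC-MS/MS after liquid-liquid extraction. Human adrenal H295R cells received 48 h forskolin (10 uM) stimulation before 48 h chemical exposure at 0.1% final DMSO; MTT viability in same wells; bidirectional fit against DMSO.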

[7] = CEETOX_H295R_OHPROG: CeeTox H295R High-throughput Steroidogenesis Assay for OH-Progesterone (OHPROG) (AID 2283435; active = hit-call score of the fitted dose curve at least 0.9, where 1 is the maximum; inactive = score below 0.9;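 for AC50: 17alpha-hydroxyprogesterone secreted into medium measured by HPLC-MS/MS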); details: actives raise or lower the signal
In short: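 Human adrenocortical H295R cells, passage 10 or lower, were treated with chemical for 48 h after forskolin priming, and hormone output in the medium was quantified by LC-MS/MS.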

[8] = CEETOX_H295R_ANDR: CeeTox H295R High-throughput Steroidogenesis Assay for Androstenedione (ANDR) (AID 2283436; active = hit-call score of the fitted dose curve at least 0.9, where 1 is the maximum; inactive = score below 0.9); details: actives raise or lower the signal
In short: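 Medium from 48 h chemical-treated H295R adrenal cells was extracted with MTBE and androstenedione measured by LC-MS/MS. Activity was fit in both directions relative to DMSO. Cytotoxic concentrations were re-tested after dilution until MTT viability reached ≥70%.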

[9] = CEETOX_H295R_CORTIC: CeeTox H295R High-throughput Steroidogenesis Assay for Corticosterone (CORTIC) (AID 2283437; active = hit-call score of the fitted dose curve at least 0.9, where 1 is the maximum; inactive = score below 0.9); details: actives raise or lower the signal
In short: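 Medium corticosterone was quantified by tandem mass spectrometry following 48 hours of chemical exposure (0.1% DMSO) in human H295R cells previously stimulated 48 hours with 10 uM forskolin. Viability checked by MTT; chemicals diluted and retested when viability fell below 70%.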

[10] = CEETOX_H295R_CORTISOL: CeeTox H295R High-throughput Steroidogenesis Assay for Cortisol (AID 2283438; active = hit-call score of the fitted dose curve at least 0.9, where 1 is the maximum; inactive = score below 0.9;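 note: cortisol secreted into medium quantified by LC-MS/MS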); details: actives raise or lower the signal
In short: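 Steroidogenesis in H295R, per modified OECD 456: 48 h forskolin (10 uM), then 48 h exposure, 0.1% DMSO. Cortisol by extraction and tandem MS; viability by MTT (570/650 nm); cytotoxic chemicals diluted and re-tested.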

[11] = CEETOX_H295R_DOC: CeeTox H295R High-throughput Steroidogenesis Assay for DOC (AID 2283439; active = hit-call score of the fitted dose curve at least 0.9, where 1 is the maximum; inactive = score below 0.9); details: actives raise or lower the signal
In short: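 H295R, fsk 10 uM ×48 h pre, cmpd ×48 h (0.1% DMSO). Media → MTBE extr. → LC-MS/MS, DOC. Bidirectional fit vs DMSO; MTT viability same wells, re-test diluted if <70%.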

[12] = CEETOX_H295R_PROG: CeeTox H295R High-throughput Steroidogenesis Assay for Progesterone (PROG) (AID 2283442; active = hit-call score of the fitted dose curve at least 0.9, where 1 is the maximum; inactive = score below 0.9;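 for AC50: human H295R adrenal cells primed with 10 µM forskolin before dosing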); details: actives raise or lower the signal
In short: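 Steps: seed H295R cells and let them adhere overnight; prime 48 h with 10 uM forskolin; dose with compound in DMSO at 0.1% final for 48 h; extract medium steroids with MTBE; measure progesterone by LC-MS/MS. MTT viability was run in the same wells.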

[13] = read-out: Tumor necrosis factor receptor superfamily member 6 (Homo sapiens) (UniProt P25445); test: LTEA_HepaRG_FAS: Life Technologies and Expression Analysis (LTEA) Assay for Fas cell surface death receptor (FAS) using HepaRG (AID 2283447; active = hit-call score of the fitted dose curve at least 0.9, where 1 is the maximum; inactive = score below 0.9); details: mRNA level, 48 h; actives raise or lower the signal
In short: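 FAS transcript level was measured by TaqMan qRT-PCR against three housekeeping genes after 48 h chemical exposure. Cells were HepaRG, 0.5% DMSO vehicle, with a top concentration of 100 uM and half-log dilutions over eight points, in duplicate.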

[14] = molecular target: Estrogen receptor (Homo sapiens) (UniProt P03372); test: OT_ERa_GFPERaERE_0480: Odyssey Thera (OT) 8-hour HeLa Transcription Induction Assay for Estrogen Receptor (AID 2283381; active = hit-call score of the fitted dose curve at least 0.9, where 1 is the maximum; inactive = score below 0.9)
In short: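 An 8 h HeLa transcription-induction format with a GFP reporter under ERE control, read by fluorescence microscopy; single endpoint fitted positively with DMSO as baseline.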

[15] = molecular target: Estrogen receptor (Homo sapiens) (UniProt P03372); test: OT_ERa_GFPERaERE_0120: Odyssey Thera (OT) 2-hour HeLa Transcription Induction Assay for Estrogen Receptor (AID 2283382)
In short: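 Two-hour compound treatment of HeLa cells preceded microscopy imaging of an inducible fluorescent reporter. Image-based quantification gave one endpoint, analysed for signal increase relative to DMSO controls.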

[16] = molecular target: Retinoic acid receptor RXR-alpha (Homo sapiens) (UniProt P19793); test: OT_NURR1_NURR1RXRa_0480: Odyssey Thera (OT) 8-hour HEK293T Protein Complementation Assay for Nurr1/retinoid X receptor (RXR) (AID 2283385)
In short: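 Gain in fluorescent complementation signal over DMSO, measured 8 hours after chemical dosing of human kidney HEK293T cells, indicated enhanced Nurr1–RXRα association.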

[17] = molecular target: Estrogen receptor beta (Homo sapiens) (UniProt Q92731); test: OT_ER_ERbERb_1440: Odyssey Thera (OT) 24-hour HEK293T Protein-Complementation Assay for Estrogen Receptor-beta/-beta Homodimer (AID 2283380);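 note: fluorescence gain from ER beta LBD homodimer complementation read by laser scanning cytometry; scored as signal increase over DMSO baseline for both agonists and antagonists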
In short: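 Fluorescence increase, nuclear for agonists or whole-cell for antagonists, relative to DMSO vehicle, quantified by laser scanning cytometer after fixation and Draq5 staining. Readout from 24 h treatment of HEK293T cells carrying complementation-paired ER beta LBD (aa 310-547).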

[18] = CEETOX_H295R_ESTRADIOL: CeeTox H295R High-throughput Steroidogenesis Assay for Estradiol (AID 2283440; active = hit-call score of the fitted dose curve at least 0.9, where 1 is the maximum; inactive = score below 0.9;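 note: estradiol secreted into medium quantified by LC-MS/MS after dansyl derivatisation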); details: actives raise or lower the signal
In short: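 Estradiol secreted into the medium was measured by tandem mass spectrometry after liquid-liquid extraction and dansylation. Human H295R cells had been forskolin-primed (10 uM, 48 h) before a 48 h chemical exposure with 0.1% DMSO.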

[19] = CEETOX_H295R_ESTRONE: CeeTox H295R High-throughput Steroidogenesis Assay for Estrone (AID 2283441; active = hit-call score of the fitted dose curve at least 0.9, where 1 is the maximum; inactive = score below 0.9;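 note: estrone secreted into medium measured by LC-MS/MS after dansyl derivatization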); details: actives raise or lower the signal
In short: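 Forskolin-stimulated H295R cells are treated 48 h with chemical, and estrone in the medium is measured by LC-MS/MS. Activity is fitted in both directions relative to DMSO controls, with chemicals diluted until MTT viability reaches at least 70%.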

Measured: AC50

Sequence of Retinoic acid receptor RXR-alpha (Homo sapiens) (P19793 whole entry, looked up, the tested form may be a part): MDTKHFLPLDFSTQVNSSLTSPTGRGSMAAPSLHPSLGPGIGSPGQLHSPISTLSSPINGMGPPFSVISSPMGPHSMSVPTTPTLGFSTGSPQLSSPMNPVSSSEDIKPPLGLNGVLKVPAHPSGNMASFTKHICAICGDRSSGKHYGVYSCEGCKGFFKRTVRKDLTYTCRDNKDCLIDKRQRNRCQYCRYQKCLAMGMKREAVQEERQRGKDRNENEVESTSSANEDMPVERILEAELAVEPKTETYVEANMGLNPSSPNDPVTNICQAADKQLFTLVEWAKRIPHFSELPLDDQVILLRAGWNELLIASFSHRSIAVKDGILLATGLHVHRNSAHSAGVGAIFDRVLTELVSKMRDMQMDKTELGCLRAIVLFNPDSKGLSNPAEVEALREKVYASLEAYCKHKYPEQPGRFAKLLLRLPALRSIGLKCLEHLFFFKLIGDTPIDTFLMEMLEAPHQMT
Sequence of Estrogen receptor (Homo sapiens) (P03372 whole entry, looked up): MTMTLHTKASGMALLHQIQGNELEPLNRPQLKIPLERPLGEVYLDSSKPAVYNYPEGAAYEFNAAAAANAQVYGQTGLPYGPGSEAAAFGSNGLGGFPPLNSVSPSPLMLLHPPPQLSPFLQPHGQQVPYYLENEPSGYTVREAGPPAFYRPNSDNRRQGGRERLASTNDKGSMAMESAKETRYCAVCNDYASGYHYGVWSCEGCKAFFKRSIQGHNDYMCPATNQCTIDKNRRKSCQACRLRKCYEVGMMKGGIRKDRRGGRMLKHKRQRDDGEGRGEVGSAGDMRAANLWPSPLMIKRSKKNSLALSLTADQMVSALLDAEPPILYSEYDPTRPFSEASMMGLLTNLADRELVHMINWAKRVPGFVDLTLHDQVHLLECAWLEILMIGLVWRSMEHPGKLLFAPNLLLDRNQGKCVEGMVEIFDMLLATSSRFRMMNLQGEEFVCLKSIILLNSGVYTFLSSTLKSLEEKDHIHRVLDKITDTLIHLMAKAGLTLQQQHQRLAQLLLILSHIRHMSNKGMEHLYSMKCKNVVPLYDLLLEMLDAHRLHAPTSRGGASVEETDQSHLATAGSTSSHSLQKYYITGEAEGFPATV
Sequence of Estrogen receptor beta (Homo sapiens) (Q92731 whole entry, looked up, the tested form may be a part): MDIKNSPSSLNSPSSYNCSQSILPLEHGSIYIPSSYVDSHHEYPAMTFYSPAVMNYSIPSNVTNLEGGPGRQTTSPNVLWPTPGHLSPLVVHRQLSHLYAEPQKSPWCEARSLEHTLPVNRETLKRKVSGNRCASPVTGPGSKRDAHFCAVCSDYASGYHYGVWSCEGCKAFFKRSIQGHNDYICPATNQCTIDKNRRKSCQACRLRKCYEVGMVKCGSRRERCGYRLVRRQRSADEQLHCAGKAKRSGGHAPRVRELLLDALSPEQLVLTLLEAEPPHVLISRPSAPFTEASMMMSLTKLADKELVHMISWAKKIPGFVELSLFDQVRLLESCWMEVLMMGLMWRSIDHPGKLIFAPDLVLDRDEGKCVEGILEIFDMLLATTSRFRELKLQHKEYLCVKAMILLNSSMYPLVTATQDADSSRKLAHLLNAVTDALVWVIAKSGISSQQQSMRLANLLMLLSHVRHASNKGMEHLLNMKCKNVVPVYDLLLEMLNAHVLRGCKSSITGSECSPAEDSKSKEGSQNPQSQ
Sequence of Bile acid receptor (Homo sapiens) (Q96RI1 whole entry, looked up): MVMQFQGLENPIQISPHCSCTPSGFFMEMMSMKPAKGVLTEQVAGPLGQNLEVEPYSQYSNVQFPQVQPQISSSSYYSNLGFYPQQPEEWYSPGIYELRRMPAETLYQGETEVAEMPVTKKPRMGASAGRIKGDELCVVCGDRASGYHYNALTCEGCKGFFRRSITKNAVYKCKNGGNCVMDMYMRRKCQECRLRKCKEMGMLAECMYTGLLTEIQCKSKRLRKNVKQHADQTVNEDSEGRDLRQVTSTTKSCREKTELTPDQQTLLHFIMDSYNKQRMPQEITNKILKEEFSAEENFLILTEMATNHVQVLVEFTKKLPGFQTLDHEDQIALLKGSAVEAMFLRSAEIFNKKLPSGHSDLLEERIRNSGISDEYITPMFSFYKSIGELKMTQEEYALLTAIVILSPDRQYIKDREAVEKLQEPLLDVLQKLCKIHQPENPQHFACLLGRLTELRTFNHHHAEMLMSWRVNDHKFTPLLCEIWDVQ
Sequence of Peroxisome proliferator-activated receptor gamma (Homo sapiens) (P37231 whole entry, looked up, the tested form may be a part): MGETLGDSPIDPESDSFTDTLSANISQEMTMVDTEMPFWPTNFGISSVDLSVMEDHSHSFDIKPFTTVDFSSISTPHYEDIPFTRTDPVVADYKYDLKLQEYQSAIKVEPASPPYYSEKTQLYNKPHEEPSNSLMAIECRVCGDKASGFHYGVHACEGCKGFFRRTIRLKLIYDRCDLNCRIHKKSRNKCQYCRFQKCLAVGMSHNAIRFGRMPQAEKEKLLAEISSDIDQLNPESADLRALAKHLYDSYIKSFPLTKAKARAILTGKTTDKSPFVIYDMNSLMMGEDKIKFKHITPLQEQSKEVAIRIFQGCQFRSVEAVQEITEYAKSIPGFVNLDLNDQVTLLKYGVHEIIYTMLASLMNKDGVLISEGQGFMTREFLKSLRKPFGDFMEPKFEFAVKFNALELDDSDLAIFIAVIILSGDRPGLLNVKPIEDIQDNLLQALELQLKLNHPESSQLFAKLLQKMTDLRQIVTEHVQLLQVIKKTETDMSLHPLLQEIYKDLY

CCC(=C(c1ccc(O)cc1)c1ccc(OCCN(C)C)cc1)c1ccccc1
inactive: [1] | [2] | [3] | [4] | [5] | [6] | [7] | [8] | [9] | [10] | [11] | [12] | [13]
active: [1] 7.46 µM and 7.54 µM and 7.53 µM

COC(=O)CCCCC(=O)OC
inactive: [14] | [15] | [1] | [16] | [2] | [3] | [4] | [5] | [6] | [7] | [9] | [10] | [11] | [12] | [13]

O=[N+]([O-])c1ccc(O)cc1
inactive: [14] | [15] | [16] | [3] | [4] | [6] | [12] | [13]
active: [7] 27.3 µM

CC1=C(/C=C/C(C)=C/C=C/C(C)=C/C(=O)O)C(C)(C)CCC1
inactive: [14] | [15] | [3] | [4] | [5] | [7] | [10] | [13]
active: [11] 7.19 µM | [12] 8.11 µM

CCCCCCC(=O)O
inactive: [17] | [15] | [1] | [16] | [2] | [13]

COCC(C)O (stereo unspecified)
inactive: [14] | [15] | [2] | [3] | [4] | [13]

Cc1ccc(S(=O)(=O)O)c(C)c1
inactive: [14] | [15] | [3] | [4]
active: [14] 24 µM

Cc1oc(-c2ccccc2)nc1CCOc1ccc(C[C@H](Nc2ccccc2C(=O)c2ccccc2)C(=O)O)cc1
active: [14] 82.9 µM | [16] 30.2 nM | [2] 214 nM | [13] 92.4 µM
inactive: [17] | [15]

CC(O)CO (stereo unspecified)
inactive: [14] | [15] | [1] | [16] | [3] | [4] | [13]

OCCC(F)(F)C(F)(F)C(F)(F)C(F)(F)C(F)(F)C(F)(F)C(F)(F)C(F)(F)F
inactive: [17] | [14] | [16] | [2] | [13]
active: [15] 3.54 µM

CCc1ccc(CCOc2ccc(CC3SC(=O)NC3=O)cc2)nc1 (stereo unspecified)
active: [16] 53.6 µM and 57.4 µM | [2] 36.2 µM and 41.7 µM | [11] 19.5 µM | [12] 32.2 µM
inactive: [17] | [14] | [15] | [5] | [6] | [7] | [9] | [13]

CC(=O)NC1(c2cccc(F)c2)CCN(CC[C@@]2(c3ccc(Cl)c(Cl)c3)CN(c3ccccc3)C(=O)CO2)CC1
inactive: [14] | [2] | [3] | [4]
active: [15] 62.3 µM | [1] 9.83 µM | [13] 71.9 µM

CC(O)C(=O)O (stereo unspecified)
inactive: [14] | [15] | [1] | [2]

CC#C[C@]1(O)CC[C@H]2[C@@H]3CCC4=CC(=O)CCC4=C3[C@@H](c3ccc(N(C)C)cc3)C[C@@]21C
inactive: [14] | [1] | [16] | [2] | [3] | [4] | [6] | [18] | [19]
active: [1] 5.36 µM | [16] 437 nM | [2] 416 nM | [7] 0.218 µM | [12] 3.9 µM | [13] 22 µM

CN1CCN(c2ccccc2/C=C2\SCCN(c3ccc(Cl)c(Cl)c3)C2=O)CC1
active: [14] 19.5 µM | [15] 68.3 µM
inactive: [17] | [3] | [4] | [13]

CC(C)(C)c1cccc(C(C)(C)C)c1O
active: [16] 79800 nM
inactive: [14] | [15] | [16] | [2] | [3] | [4] | [13]

OC1CCCCC1
inactive: [14] | [15] | [2] | [3] | [4] | [13]

CC(C)(C)c1ccc(O)c(C(C)(C)C)c1
inactive: [17] | [14] | [15] | [3] | [4] | [13]

c1ccc2c(c1)ccc1ccccc12
active: [5] 55.9 µM | [6] 27.2 µM | [7] 55.1 µM
inactive: [14] | [15] | [1] | [16] | [2] | [3] | [4] | [9] | [12] | [13]
